# PMC7862700, “An all-to-all approach to the identification of sequence-specific readers for epigenetic DNA modifications on cytosine”
# Columns and labels:
# Experiment in all cases: DAPPL (digital affinity profiling via proximity ligation, sequencing); 10 mM Tris-HCl pH 7.5, 50 mM NaCl, 1 mM DTT, 4% glycerol, room temperature, 30 min; GST-TFs on glutathione beads, 16-mer random dsDNA library, 0.1% formaldehyde crosslink after washing; high values mean tight binding
# [1] = target: T1, FLI1 (Homo sapiens, UniProt Q01543 1-452); settings: protein: recombinant; tags: N-terminal GST; dsDNA, one strand shown
# T1 sequence: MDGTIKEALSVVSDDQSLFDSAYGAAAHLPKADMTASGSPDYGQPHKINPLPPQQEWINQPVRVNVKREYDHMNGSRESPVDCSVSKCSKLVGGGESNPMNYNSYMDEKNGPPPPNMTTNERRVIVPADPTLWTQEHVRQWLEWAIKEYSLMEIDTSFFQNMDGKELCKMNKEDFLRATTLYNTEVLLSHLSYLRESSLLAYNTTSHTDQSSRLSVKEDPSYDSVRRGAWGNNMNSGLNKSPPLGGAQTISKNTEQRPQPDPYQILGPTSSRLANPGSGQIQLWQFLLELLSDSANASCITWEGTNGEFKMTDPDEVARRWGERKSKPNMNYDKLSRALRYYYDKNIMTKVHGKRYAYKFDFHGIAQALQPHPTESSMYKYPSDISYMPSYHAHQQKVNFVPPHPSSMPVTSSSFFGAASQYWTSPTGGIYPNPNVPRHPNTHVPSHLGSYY
# Procedure, shortened: (§1)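 Yeast served to express human transcription factors as GST fusions, which were then captured on glutathione beads and labelled with DNA barcodes. Pooled with a tag-only sample, they were incubated with 200 nmole of a 16-mer random double-stranded DNA library for 30 min at room temperature in Tris/NaCl/DTT/glycerol buffer, washed, crosslinked with 0.1% formaldehyde, ligated by proximity, amplified by PCR and sequenced. Dividing each hexamer's read frequency for a factor by its frequency for the tag-only sample gives the binding signal.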
# [2] = target: T2, ELK1 (Homo sapiens, UniProt P19419 1-428); settings: protein: recombinant; tags: N-terminal GST; dsDNA, one strand shown
# T2 sequence: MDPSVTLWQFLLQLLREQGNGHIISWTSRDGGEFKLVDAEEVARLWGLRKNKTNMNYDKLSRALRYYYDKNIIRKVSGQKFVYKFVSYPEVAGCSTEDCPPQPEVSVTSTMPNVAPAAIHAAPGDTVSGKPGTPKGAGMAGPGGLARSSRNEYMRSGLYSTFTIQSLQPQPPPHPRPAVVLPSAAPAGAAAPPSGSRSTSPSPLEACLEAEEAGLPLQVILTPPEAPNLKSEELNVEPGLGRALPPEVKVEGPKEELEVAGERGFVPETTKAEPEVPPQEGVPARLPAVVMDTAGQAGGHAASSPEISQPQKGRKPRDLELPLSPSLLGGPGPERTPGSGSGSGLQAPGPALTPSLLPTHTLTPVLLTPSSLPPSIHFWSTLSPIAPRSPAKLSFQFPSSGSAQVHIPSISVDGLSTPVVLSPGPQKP
# Procedure, shortened: as §1
# [3] = target: T3, GABPA (Homo sapiens, UniProt Q06546 1-454); settings: protein: recombinant; tags: N-terminal GST; dsDNA, one strand shown
# T3 sequence: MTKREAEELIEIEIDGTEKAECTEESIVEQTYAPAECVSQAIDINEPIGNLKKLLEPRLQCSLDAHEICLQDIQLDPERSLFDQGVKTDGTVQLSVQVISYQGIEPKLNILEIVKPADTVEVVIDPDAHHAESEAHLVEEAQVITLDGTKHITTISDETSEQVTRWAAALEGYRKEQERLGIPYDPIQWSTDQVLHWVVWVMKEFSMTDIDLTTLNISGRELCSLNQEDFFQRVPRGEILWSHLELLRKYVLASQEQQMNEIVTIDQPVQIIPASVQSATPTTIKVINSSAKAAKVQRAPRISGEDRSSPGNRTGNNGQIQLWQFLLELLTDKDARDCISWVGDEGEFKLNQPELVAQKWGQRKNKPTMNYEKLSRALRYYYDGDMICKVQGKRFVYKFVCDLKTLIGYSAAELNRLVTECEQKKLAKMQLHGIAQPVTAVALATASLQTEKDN
# Procedure, shortened: as §1
# [4] = target: T4, ERG (Homo sapiens, UniProt P11308 1-479); settings: protein: recombinant; tags: N-terminal GST; dsDNA, one strand shown
# T4 sequence: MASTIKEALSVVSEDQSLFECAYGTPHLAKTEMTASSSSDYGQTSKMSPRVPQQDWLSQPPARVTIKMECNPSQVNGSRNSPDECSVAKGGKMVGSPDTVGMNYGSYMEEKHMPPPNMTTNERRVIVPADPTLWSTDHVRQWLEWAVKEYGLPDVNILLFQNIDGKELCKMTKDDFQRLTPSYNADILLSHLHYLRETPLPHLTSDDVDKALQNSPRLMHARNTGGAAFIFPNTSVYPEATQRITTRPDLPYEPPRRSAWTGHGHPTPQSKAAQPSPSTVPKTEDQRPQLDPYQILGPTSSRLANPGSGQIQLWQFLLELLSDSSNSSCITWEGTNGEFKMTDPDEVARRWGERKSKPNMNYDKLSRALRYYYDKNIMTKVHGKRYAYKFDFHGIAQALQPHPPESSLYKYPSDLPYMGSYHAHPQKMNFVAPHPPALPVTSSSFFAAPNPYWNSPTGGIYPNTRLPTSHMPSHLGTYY
# Procedure, shortened: as §1
# [5] = target: ELF1 (Homo sapiens, UniProt P32519 1-619); settings: protein: recombinant; tags: N-terminal GST; dsDNA, one strand shown
# Procedure, shortened: as §1
# [6] = target: SPI1 (Homo sapiens, UniProt P17947 1-270); settings: protein: recombinant; tags: N-terminal GST; dsDNA, one strand shown
# Procedure, shortened: as §1
# [7] = target: SPIB (Homo sapiens, UniProt Q01892 1-262); settings: protein: recombinant; tags: N-terminal GST; dsDNA, one strand shown
# Procedure, shortened: as §1
# [8] = target: T5, ELK3 (Homo sapiens, UniProt P41970 1-407); settings: protein: recombinant; tags: N-terminal GST; dsDNA, one strand shown
# T5 sequence: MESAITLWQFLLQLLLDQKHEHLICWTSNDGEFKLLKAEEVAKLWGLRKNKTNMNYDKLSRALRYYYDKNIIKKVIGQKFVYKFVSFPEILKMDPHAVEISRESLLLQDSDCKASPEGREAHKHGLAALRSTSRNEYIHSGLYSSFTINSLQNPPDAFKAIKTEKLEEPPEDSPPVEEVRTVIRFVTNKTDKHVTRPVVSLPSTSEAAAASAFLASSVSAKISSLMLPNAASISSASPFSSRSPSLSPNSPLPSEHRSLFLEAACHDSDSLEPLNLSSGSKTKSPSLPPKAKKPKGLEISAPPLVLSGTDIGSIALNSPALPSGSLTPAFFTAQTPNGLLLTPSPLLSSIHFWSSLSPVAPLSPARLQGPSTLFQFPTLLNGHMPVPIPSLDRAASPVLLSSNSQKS
# Procedure, shortened: as §1
# [9] = target: T6, FEV (Homo sapiens, UniProt Q99581 1-238); settings: protein: recombinant; tags: N-terminal GST; dsDNA, one strand shown
# T6 sequence: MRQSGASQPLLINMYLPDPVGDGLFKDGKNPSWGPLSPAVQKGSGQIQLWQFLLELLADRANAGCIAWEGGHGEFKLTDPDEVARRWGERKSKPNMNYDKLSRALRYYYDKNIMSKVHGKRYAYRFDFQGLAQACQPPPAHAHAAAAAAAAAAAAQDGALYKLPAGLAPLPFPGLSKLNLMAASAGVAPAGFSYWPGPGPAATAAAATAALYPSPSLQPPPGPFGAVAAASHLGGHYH
# Procedure, shortened: as §1
# [10] = target: ETV5 (Homo sapiens, UniProt P41161 1-510); settings: protein: recombinant; tags: N-terminal GST; dsDNA, one strand shown
# Procedure, shortened: as §1
# [11] = target: HSF1 (Homo sapiens, UniProt Q00613 1-529); settings: protein: recombinant; tags: N-terminal GST; chain copies: 3; dsDNA, one strand shown
# Procedure, shortened: as §1
# [12] = target: T7, SPIC (Homo sapiens, UniProt Q8N5J4 1-248); settings: protein: recombinant; tags: N-terminal GST; dsDNA, one strand shown
# T7 sequence: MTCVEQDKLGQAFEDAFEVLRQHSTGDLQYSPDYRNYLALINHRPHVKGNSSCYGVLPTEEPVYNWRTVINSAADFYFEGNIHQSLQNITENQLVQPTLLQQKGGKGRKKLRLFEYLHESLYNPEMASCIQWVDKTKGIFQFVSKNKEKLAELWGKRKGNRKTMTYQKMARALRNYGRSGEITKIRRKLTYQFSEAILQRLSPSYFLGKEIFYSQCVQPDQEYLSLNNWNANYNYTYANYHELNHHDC
# Procedure, shortened: as §1
# [13] = target: ELF4 (Homo sapiens, UniProt Q99607 1-663); settings: protein: recombinant; tags: N-terminal GST; dsDNA, one strand shown
# Procedure, shortened: as §1
# [14] = target: T8, ELK4 (Homo sapiens, UniProt P28324-2 1-405); settings: protein: recombinant; tags: N-terminal GST; dsDNA, one strand shown
# T8 sequence: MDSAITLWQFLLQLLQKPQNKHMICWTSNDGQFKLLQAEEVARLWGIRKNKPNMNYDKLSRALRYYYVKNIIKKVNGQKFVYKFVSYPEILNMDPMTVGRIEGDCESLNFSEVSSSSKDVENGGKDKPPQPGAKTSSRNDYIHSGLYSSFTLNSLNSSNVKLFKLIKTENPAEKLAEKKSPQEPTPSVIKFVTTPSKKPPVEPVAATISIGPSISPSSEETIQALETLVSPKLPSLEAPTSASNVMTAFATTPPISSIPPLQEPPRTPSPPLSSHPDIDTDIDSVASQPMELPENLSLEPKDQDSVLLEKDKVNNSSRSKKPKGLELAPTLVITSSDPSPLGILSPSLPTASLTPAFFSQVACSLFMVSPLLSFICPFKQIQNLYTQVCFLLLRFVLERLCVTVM
# Procedure, shortened: as §1
# [15] = target: T9, ELF3 (Homo sapiens, UniProt P78545 1-371); settings: protein: recombinant; tags: N-terminal GST; dsDNA, one strand shown
# T9 sequence: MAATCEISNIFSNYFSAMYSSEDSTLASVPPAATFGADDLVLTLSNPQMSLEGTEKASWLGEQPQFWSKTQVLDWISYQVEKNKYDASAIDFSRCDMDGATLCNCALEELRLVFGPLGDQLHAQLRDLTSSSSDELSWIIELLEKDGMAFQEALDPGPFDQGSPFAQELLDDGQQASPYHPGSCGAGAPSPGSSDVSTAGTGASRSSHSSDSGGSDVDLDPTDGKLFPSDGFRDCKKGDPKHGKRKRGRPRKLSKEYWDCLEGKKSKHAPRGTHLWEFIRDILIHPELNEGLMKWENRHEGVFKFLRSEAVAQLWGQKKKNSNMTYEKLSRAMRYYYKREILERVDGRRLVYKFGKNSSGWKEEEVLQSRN
# Procedure, shortened: as §1
# [16] = target: CRX (Homo sapiens, UniProt O43186 1-299); settings: protein: recombinant; tags: N-terminal GST; dsDNA, one strand shown
# Procedure, shortened: as §1
# [17] = target: ETV1 (Homo sapiens, UniProt P50549 1-477); settings: protein: recombinant; tags: N-terminal GST; dsDNA, one strand shown
# Procedure, shortened: as §1
# Sequence of ETV5 (P41161 whole entry): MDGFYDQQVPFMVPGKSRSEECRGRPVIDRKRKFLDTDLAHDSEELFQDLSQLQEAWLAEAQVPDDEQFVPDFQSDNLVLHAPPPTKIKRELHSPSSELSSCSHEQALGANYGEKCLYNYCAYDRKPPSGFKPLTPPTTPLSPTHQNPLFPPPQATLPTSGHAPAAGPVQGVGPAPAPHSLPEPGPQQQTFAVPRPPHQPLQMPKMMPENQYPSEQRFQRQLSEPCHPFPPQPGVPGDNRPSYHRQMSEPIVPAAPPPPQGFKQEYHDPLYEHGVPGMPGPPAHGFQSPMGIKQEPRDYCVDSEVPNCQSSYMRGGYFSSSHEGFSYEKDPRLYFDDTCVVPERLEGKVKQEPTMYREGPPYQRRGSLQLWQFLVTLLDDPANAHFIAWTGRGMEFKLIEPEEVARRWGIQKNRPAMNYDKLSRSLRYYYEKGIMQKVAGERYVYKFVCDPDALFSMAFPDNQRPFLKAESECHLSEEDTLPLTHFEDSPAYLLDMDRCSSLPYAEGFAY
# Sequence of ETV1 (P50549 whole entry): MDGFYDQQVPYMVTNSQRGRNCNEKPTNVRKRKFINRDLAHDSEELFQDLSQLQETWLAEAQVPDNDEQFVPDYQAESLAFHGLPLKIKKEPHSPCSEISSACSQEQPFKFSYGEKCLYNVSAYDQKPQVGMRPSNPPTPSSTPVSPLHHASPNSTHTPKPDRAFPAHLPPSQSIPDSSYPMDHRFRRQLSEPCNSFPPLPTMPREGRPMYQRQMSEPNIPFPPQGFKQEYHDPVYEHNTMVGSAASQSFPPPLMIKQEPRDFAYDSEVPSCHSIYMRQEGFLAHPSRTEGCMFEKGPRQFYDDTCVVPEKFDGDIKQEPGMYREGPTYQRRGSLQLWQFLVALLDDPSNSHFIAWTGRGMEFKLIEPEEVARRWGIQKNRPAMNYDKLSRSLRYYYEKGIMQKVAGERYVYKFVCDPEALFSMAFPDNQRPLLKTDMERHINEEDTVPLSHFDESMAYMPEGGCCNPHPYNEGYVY
# Sequence of HSF1 (Q00613 whole entry): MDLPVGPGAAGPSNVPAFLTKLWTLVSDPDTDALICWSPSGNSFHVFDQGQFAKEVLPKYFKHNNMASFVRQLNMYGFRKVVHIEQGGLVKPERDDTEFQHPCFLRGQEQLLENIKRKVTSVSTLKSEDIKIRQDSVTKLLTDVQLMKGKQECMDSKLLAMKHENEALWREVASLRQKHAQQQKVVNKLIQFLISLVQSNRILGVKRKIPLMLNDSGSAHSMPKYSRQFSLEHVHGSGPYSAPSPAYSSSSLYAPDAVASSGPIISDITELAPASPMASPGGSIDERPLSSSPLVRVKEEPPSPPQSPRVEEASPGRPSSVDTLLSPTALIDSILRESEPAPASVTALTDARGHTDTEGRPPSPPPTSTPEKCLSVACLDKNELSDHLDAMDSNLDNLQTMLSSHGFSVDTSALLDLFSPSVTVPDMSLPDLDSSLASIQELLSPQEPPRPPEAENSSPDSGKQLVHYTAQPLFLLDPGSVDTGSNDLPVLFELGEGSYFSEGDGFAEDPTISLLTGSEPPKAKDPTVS
# Sequence of ELF4 (Q99607 whole entry): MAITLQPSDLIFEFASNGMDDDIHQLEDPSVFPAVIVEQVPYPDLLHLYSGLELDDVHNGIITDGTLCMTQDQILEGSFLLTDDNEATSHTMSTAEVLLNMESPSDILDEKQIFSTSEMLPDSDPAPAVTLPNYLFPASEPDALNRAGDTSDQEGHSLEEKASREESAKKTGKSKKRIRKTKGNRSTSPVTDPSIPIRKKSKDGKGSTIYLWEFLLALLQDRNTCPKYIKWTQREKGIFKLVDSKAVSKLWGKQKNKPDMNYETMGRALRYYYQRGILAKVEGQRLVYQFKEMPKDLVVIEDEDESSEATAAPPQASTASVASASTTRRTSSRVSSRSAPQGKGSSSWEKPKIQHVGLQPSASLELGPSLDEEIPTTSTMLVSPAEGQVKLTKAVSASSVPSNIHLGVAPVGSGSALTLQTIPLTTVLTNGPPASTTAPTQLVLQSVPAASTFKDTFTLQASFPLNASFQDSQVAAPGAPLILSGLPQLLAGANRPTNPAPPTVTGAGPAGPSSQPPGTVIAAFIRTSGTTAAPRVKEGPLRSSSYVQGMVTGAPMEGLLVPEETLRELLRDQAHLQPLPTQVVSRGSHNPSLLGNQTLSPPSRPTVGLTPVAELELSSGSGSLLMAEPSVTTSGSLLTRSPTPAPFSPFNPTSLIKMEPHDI
# Sequence of CRX (O43186 whole entry): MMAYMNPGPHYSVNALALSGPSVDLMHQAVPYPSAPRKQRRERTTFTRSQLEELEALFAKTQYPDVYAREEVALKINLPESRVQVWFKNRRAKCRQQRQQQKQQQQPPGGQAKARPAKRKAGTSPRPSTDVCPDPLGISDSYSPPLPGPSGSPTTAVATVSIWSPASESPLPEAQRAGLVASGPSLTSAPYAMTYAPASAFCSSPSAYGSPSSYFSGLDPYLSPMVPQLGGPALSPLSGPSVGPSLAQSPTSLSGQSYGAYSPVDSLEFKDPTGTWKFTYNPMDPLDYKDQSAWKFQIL
# Sequence of ELF1 (P32519 whole entry): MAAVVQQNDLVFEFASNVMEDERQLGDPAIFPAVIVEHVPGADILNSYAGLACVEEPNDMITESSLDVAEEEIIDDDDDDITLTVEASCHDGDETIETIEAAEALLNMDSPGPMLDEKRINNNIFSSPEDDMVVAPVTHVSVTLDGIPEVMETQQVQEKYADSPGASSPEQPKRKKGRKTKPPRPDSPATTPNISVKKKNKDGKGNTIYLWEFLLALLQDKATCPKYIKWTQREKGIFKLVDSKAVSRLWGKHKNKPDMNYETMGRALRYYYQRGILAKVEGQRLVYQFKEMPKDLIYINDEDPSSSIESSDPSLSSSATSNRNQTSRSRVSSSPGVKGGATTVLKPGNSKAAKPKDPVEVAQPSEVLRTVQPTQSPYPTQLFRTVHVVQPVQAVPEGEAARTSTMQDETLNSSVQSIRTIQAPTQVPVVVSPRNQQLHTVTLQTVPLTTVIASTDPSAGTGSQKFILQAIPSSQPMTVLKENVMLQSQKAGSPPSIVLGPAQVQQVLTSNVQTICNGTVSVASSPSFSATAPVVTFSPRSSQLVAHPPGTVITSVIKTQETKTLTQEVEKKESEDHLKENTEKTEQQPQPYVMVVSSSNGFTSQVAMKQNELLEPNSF
# Sequence of SPIB (Q01892 whole entry): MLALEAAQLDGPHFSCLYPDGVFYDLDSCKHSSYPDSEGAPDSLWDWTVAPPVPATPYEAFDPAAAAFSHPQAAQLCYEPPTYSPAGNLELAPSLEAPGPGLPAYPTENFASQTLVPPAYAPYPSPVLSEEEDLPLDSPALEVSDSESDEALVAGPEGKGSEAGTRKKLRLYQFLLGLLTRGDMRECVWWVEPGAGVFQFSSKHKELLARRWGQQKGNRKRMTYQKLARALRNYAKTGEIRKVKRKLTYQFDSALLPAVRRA
sequence,measurement,setting,value
AGTTCT,binding signal,[1],"1.02 fold enrichment (6-mer frequency, TF over GST control)"
same,binding signal,[2],"1.15 fold enrichment (6-mer frequency, TF over GST control)"
same,binding signal,[3],"1.11 fold enrichment (6-mer frequency, TF over GST control)"
same,binding signal,[4],"1.11 fold enrichment (6-mer frequency, TF over GST control)"
same,binding signal,[5],"1.04 fold enrichment (6-mer frequency, TF over GST control)"
same,binding signal,[6],"1.14 fold enrichment (6-mer frequency, TF over GST control)"
same,binding signal,[7],"1.2 fold enrichment (6-mer frequency, TF over GST control)"
same,binding signal,[8],"1.11 fold enrichment (6-mer frequency, TF over GST control)"
same,binding signal,[9],"1.1 fold enrichment (6-mer frequency, TF over GST control)"
same,binding signal,[10],"1.12 fold enrichment (6-mer frequency, TF over GST control)"
same,binding signal,[11],"1.92 fold enrichment (6-mer frequency, TF over GST control)"
same,binding signal,[12],"1.1 fold enrichment (6-mer frequency, TF over GST control)"
same,binding signal,[13],"1.13 fold enrichment (6-mer frequency, TF over GST control)"
same,binding signal,[14],"1.2 fold enrichment (6-mer frequency, TF over GST control)"
same,binding signal,[15],"1.17 fold enrichment (6-mer frequency, TF over GST control)"
same,binding signal,[16],"1.19 fold enrichment (6-mer frequency, TF over GST control)"
same,binding signal,[17],"1.03 fold enrichment (6-mer frequency, TF over GST control)"
